Test results published in PubChem BioAssay (NCATS).
Inconclusive results are not listed. A call without a number means that no potency is given here. Activity calls are given as the source filed them. Calls come from the whole dose curve; as a rule, active = well fitted inhibition curve with a large enough effect; inconclusive = small, poorly fitted or top-dose-only effect, or effect the other way; inactive = flat fitted curve, though single readings scatter.

Assay: Quantitative high throughput screen for delayed death inhibitors of the malarial parasite plastid, 48 hour incubation (AID 488752); note: nearly all actives have a fitted effect of over 65% in size
Settings: Plasmodium falciparum growth; series mostly up to 28.7 µM
Summary of the method: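 Cultures: infected erythrocytes at final 2% hematocrit and 0.1% parasitemia in Albumax-supplemented RPMI. Parasites express integrated firefly luciferase. Incubation with compound lasts 48 h before luminescent detection of remaining reporter activity.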
Potency is the fitted concentration of half-maximal effect.

SMILES | Potency
COc1ccc2[nH]cc(CCN)c2c1 | inactive
C[C@]12Cc3cn4c(nc3C=C1CCC1C2CC[C@@]2(C)[C@H]1CC[C@@]2(O)C#N)nc1ccccc14 (stereo partly drawn) | 3.7 µM (active)
CCCN1CC[C@@H]2c3cc(O)ccc3CC[C@@H]21 | inactive
NCCCP(=O)(O)O | inactive
C[N+](C)(C)CCOC(=O)CBr | inactive
C[N+](C)(C)CC#CCN1CCCC1=O | inactive
NC(C(=O)O)c1cc(=O)[nH]o1 (stereo not drawn) | inactive
O=C(O)c1cc[c]([Hg][Cl])cc1 | 4.15 µM (active)
C[Se]C[C@H](N)C(=O)O | inactive
CC12NC(Cc3ccccc31)c1ccccc12 (stereo not drawn) | inactive
CC(=O)NBr | inactive
CN(C(=O)Cc1ccc(Cl)c(Cl)c1)C(CN1CCCC1)c1cccc(OCC(=O)O)c1 (stereo not drawn) | inactive
CCCN(CCC)C1CCc2cccc(O)c2C1 (stereo not drawn) | inactive
C[C@H](Cc1ccc2c(c1)OC(C(=O)O)(C(=O)O)O2)NC[C@H](O)c1cccc(Cl)c1 | inactive
NCCc1ccc(S(=O)(=O)F)cc1 | inactive
Clc1ccc(N2CC3CCC(C2)N3)nn1 | inactive
O=S1(=O)N(CCN2CC=C(c3c[nH]c4cc(F)ccc34)CC2)c2cccc3c2N1CCC3 | 1.47 µM (active)
NC(Cc1ccc(N(CCCl)CCCl)cc1)C(=O)O (stereo not drawn) | 8.28 µM (active)
